Test results from PubChem BioAssay (NCATS).
Inconclusive results are not listed. Calls of active or inactive are those of the source. Unless noted, the call rests on the fitted dose curve; in most records, active means well fitted curve in either direction with a large enough effect (not every such curve was filed as active); inconclusive means small, poorly fitted or top-dose-only effect, or another doubt; inactive means flat fitted curve, though single readings scatter.

Columns and labels:
[1] = molecular target: Lysosomal acid glucosylceramidase (Homo sapiens) (UniProt P04062); assay: Glucocerebrosidase-p2 (AID 348; in the data active means potency below about 10 µM; further: potency means the concentration at half of the fitted maximal effect); details: purified GBA, blue fluorogenic substrate, 40 min
Chain of Lysosomal acid glucosylceramidase (Homo sapiens) (P04062 whole entry, looked up): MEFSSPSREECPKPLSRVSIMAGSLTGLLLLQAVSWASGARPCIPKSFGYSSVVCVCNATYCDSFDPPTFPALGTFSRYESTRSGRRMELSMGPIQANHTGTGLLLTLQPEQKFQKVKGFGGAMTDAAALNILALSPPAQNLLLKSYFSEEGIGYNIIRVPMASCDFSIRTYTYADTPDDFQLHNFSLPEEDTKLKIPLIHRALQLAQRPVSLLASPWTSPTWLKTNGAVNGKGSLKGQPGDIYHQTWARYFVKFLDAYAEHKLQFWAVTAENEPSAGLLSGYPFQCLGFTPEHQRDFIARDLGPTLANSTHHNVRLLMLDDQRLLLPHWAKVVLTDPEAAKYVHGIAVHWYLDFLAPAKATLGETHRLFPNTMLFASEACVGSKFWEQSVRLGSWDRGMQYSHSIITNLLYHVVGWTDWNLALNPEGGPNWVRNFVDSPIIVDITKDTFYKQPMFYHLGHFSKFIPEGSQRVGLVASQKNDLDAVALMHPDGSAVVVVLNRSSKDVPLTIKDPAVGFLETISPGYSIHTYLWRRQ
Procedure, shortened: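 Compounds titrated from 0.6 nM upwards against 0.2 nM enzyme in pH 5.9 citric acid/KH2PO4, taurocholate, tween-20; blue fluorogenic substrate 80 uM, 40 min room temperature, stopped and read Ex 365/Em 440 for AC50.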

[2] = AP1 Signaling Pathway (AID 357); details: ME-180 AP-1-bla reporter, EGF-induced, beta-lactamase ratio, 5 h; at 7.69 µM (top of the series) unless noted;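 further: ME-180 reporter cells stimulated with EGF at its EC50 level; on the % scale 0 is the no-effect control and ±100 the full control effect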
Procedure, shortened: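 Read-out was the 460nm/530nm emission ratio (excitation 405nm) after CCF4 loading for 2.5 hours at room temperature. Cells carried an AP-1-driven beta-lactamase reporter, were stimulated with EC50 EGF plus compound for 5 hours, and AC50 values came from titrations.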

[3] = molecular target: Cytochrome P450 1A2 (Homo sapiens) (UniProt P05177); assay: p450-cyp1a2 (AID 410; calls by dose curve; further: potency means the concentration at half of the fitted maximal effect;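 on activity change, negative = inhibition: -100% = full effect of reference inhibitor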); details: recombinant CYP1A2, luciferin-ME demethylation, luminescence; series mostly up to 11.4 µM
Chain of Cytochrome P450 1A2 (Homo sapiens) (P05177 whole entry, looked up): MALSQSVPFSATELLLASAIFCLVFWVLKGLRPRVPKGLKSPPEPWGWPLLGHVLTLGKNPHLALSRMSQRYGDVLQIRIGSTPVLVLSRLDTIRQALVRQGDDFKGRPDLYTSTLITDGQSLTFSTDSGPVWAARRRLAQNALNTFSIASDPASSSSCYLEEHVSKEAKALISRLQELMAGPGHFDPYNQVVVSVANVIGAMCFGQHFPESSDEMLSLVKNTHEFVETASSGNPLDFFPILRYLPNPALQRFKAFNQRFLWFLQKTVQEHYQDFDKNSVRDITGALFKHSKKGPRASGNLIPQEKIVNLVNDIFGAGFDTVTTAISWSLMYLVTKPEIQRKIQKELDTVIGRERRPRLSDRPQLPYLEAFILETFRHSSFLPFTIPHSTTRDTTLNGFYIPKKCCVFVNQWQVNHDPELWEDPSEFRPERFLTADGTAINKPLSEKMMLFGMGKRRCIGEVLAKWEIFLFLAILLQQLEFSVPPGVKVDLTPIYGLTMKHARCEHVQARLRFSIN
Procedure, shortened: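 20nM CYP1A2 with 100uM Luciferin-ME (at Km) in 100mM KPO4; compound preincubated 10 min, NADPH regeneration added, 60 min at room temperature. Luciferin quantified by luminescence after detection reagent; normalized to 57 uM furafylline.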

[4] = NFAT Signaling Pathway (AID 444); details: Jurkat NFAT-bla M1, carbachol, beta-lactamase ratio, 5 h; at 7.69 µM (top of the series) unless noted;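 further: carbachol stimulus at about its EC50 of 1 µM final; on the % scale 0 is the no-effect control and ±100 the full control effect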
Procedure, shortened: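 Jurkat cells with NFAT-driven β-lactamase reporter and co-expressed M1 receptor, stimulated with carbachol (final 1 uM, ~EC50), compound titration, 5 h at 37 °C. CCF4 loaded 1 h at RT; 460/530 nm ratio gave %activity and AC50.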

[5] = molecular target: Glucocorticoid receptor (Homo sapiens) (UniProt P04150); assay: GR-GFP Redistribution (AID 450;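 active means compounds whose dose series gives a full or clear partial fitted curve of increased nuclear translocation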; further: potency means the concentration at half of the fitted maximal effect); details: U2OS GR-GFP nuclear translocation, laser cytometry, 2 h
Chain of Glucocorticoid receptor (Homo sapiens) (P04150 whole entry, looked up, the tested form may be a part): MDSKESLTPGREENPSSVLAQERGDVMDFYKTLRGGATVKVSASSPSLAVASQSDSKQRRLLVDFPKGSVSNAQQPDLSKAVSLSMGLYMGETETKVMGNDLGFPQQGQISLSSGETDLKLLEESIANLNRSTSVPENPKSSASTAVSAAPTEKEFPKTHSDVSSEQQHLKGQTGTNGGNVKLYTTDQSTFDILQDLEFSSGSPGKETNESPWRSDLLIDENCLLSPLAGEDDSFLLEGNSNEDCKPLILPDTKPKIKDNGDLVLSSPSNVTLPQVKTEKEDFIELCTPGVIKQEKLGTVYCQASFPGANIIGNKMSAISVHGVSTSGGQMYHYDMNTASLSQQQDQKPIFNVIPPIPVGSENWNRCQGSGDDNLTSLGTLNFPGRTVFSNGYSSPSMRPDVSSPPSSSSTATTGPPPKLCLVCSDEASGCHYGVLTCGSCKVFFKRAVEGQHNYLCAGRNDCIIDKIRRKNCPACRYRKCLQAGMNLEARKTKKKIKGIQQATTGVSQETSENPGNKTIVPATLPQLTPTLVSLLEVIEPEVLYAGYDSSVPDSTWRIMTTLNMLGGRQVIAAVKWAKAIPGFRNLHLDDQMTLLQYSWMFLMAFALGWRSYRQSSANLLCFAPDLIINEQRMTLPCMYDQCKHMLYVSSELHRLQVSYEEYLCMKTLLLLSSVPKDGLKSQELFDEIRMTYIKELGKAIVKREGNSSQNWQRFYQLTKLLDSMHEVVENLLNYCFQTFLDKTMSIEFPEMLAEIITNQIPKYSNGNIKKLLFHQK

[6] = molecular target: Glucocorticoid receptor (Homo sapiens) (UniProt P04150); assay: GR-EFC Redistribution (AID 451; calls by dose curve; further: potency means the concentration at half of the fitted maximal effect); details: CHO-K1 GR-EFC translocation, beta-gal luminescence, 2 h
Procedure, shortened: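 CHO-K1 cells expressing nuclear EA and GR-ED fragments of b-gal; compounds titrated up to 46 uM final, 2 h at 37 C. GR nuclear translocation read as complemented b-gal luminescence after 1 h RT detection.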

[7] = molecular target: 3',5'-cyclic-AMP phosphodiesterase 4B (Homo sapiens) (UniProt Q07343); assay: qHTS Assay for Inhibitors of PDE-IV (AID 607; active means well fitted activation curve with a large enough effect in the main read-out, with a control signal flat, not every such curve was filed as active; further: % of control where 0% means no effect); details: HEK293 ACTOne CNG channel cells, membrane potential fluorescence; series mostly up to 22.9 µM
Chain of 3',5'-cyclic-AMP phosphodiesterase 4B (Homo sapiens) (Q07343 whole entry, looked up): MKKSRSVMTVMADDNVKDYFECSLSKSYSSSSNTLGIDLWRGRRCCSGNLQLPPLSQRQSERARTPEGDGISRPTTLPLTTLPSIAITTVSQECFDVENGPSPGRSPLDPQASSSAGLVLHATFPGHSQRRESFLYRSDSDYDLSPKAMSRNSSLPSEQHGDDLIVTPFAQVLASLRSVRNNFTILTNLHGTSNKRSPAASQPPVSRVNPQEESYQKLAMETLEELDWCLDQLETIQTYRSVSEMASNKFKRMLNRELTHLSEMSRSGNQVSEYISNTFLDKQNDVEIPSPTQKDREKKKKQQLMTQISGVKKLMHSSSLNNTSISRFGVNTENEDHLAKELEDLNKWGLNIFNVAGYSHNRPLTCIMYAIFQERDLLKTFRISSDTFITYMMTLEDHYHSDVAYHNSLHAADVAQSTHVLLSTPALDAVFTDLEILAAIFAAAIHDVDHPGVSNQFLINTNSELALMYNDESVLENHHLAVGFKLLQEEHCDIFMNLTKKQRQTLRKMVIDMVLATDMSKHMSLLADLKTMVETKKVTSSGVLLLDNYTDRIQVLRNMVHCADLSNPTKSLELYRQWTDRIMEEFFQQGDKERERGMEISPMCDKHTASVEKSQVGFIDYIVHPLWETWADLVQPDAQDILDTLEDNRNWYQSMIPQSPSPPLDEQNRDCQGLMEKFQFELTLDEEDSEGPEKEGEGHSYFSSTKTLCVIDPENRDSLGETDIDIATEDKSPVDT
Procedure, shortened: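 ACTOne HEK293 cells carry a modified cAMP-gated CNG channel and express endogenous PDE4; plated 1000 cells/well, compounds up to 22.9 uM final. Membrane-potential dye fluorescence (ex 535/em 590) was read; parental cells received 10 uM forskolin + 100 uM RO 20-1724.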

[8] = qHTS Assay for Identification of Small Molecule Agonists for Hypoxia Response Element Signaling Pathway (AID 914; active means well fitted activation curve with a large enough effect in the signal ratio, with a control signal flat, not every such curve was filed as active; the % refers to the signal ratio; further: potency means the concentration at half of the fitted maximal effect; on activation: % of control where 0% means no effect); details: ME-180 HRE-bla reporter, beta-lactamase ratio, CoCl2, 17 h; activation: stronger effect = higher value
Procedure, shortened: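 HRE-bla ME-180 assay for agonist-like enhancement of an EC50 CoCl2 stimulus: 17 h at 37 degrees Celsius, CCF4 for 2.5 h, ratiometric 460/530 nm signal converted to %Activity and fitted to AC50.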

[9] = molecular target: Mitogen-activated protein kinase 10 (Mus musculus) (UniProt Q61831); assay: JNK3 AlphaScreen Assay (AID 530); details: JNK3 lysate, c-Jun phosphorylation; series mostly up to 11.4 µM;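 further: kinase came from lysate of stimulated human HepG2 cells; signal reports phosphorylation of biotinylated GST-cJun 1-79 at Ser73 with 10 µM ATP; on the % scale 0 is the no-effect control and ±100 the full control effect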
Procedure, shortened: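 Pre-activated (IL-1β/TNFα) JNK3 in HepG2 lysates phosphorylates biotin-GST-cJun(1-79), 10 uM ATP; anti-phospho-cJun(Ser73) AlphaScreen read at room temperature, pH 7.6 Tris buffer. Compounds pre-incubated 15 min as titrations.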

[10] = molecular target: ATP-dependent 6-phosphofructokinase (Trypanosoma brucei brucei) (UniProt O15648); assay: qHTS Assay to Find Inhibitors of T. brucei phosphofructokinase: hit validation (AID 492961; active means well fitted curve in the direction sought with a large enough effect; an effect the other way counts as inactive or inconclusive;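 further: luminescence reports ADP formed as PFK phosphorylates fructose-6-phosphate with ATP; on the % scale 0 is the no-effect control and ±100 the full control effect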); details: T. brucei PFK, ADP-Glo luminescence; series mostly up to 51.4 µM
Chain of ATP-dependent 6-phosphofructokinase (Trypanosoma brucei brucei) (O15648 whole entry, looked up): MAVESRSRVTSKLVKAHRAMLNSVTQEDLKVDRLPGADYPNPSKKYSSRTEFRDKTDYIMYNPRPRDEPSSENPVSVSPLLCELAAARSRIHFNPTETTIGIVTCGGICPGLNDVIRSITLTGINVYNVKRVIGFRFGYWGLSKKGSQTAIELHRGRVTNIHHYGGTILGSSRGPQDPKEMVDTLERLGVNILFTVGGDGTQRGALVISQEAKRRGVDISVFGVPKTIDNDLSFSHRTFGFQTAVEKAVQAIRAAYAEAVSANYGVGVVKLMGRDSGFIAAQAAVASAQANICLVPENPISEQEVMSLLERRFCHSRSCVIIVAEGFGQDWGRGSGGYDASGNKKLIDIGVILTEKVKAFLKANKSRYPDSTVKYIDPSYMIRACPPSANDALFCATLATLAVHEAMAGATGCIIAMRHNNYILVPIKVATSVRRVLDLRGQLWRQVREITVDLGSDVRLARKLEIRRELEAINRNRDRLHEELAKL
Procedure, shortened: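 Compounds titrated; %activity normalized to 0x and 1x enzyme controls, curve-fitted. Readout: ADP-Glo luminescence after 45 min room-temperature reaction of 1.25 nM PFK, 0.1 mM ATP, 0.5 mM F6P, pH 8.0.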

[11] = qHTS profiling for inhibitors of Plasmodium falciparum proliferation (AID 504749; active means well fitted curve in the direction sought with a large enough effect; an effect the other way counts as inactive or inconclusive;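 further: 0% = DMSO vehicle and full inhibition = artemisinin control; nearly all actives have a fitted effect of over 60% in size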); details: P. falciparum in erythrocytes, SYBR Green DNA, 72 h, at 28.7 µM (top of the series)
Procedure, shortened: (§1)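 P. falciparum-infected erythrocytes (0.3% parasitemia, 2.5% hematocrit) incubated with compound 72 h at 37 C, 5% CO2. Parasite DNA detected by SYBR Green after lysis, overnight at room temperature; normalised to 0.29 uM artemisinin and DMSO.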

[12] = system: CP192; assay: as above; details: P. falciparum in erythrocytes, SYBR Green DNA, 72 h; series mostly up to 28.7 µM
Procedure, shortened: as §1

[13] = system: CP203; assay: as above; details: P. falciparum in erythrocytes, SYBR Green DNA, 72 h; series mostly up to 28.7 µM
Procedure, shortened: as §1

[14] = system: W2; assay: as above; details: P. falciparum in erythrocytes, SYBR Green DNA, 72 h; series mostly up to 28.7 µM
Procedure, shortened: as §1

[15] = Stat Signaling Pathway (AID 446); details: ME-180 SIE beta-lactamase reporter, IL-6 stimulated, 5 h; at 7.69 µM (top of the series) unless noted
Procedure, shortened: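 ME-180 SIE-bla cells; overnight plating; cpd + IL-6 40 pM, 5 h, 37 C; LiveBLAzer 2.5 h RT; 460/530 nm emission ratio. Normalized to 300 pM IL-6 and 125 nM JAK inhibitor controls.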

[16] = molecular target: Cytochrome P450 2D6 (Homo sapiens) (UniProt P10635); assay: qHTS Assay for Inhibitors and Substrates of Cytochrome P450 2D6 (AID 891; active means well fitted curve in the direction sought with a large enough effect; an effect the other way counts as inactive or inconclusive;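 further: luciferin methyl ether substrate demethylated by CYP2D6 with NADPH regeneration; on the % scale 0 is the no-effect control and ±100 the full control effect; nearly all actives have a fitted effect of over 60% in size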); details: recombinant CYP2D6, luciferin-ME EGE luminescence; series mostly up to 11.4 µM
Chain of Cytochrome P450 2D6 (Homo sapiens) (P10635 whole entry, looked up): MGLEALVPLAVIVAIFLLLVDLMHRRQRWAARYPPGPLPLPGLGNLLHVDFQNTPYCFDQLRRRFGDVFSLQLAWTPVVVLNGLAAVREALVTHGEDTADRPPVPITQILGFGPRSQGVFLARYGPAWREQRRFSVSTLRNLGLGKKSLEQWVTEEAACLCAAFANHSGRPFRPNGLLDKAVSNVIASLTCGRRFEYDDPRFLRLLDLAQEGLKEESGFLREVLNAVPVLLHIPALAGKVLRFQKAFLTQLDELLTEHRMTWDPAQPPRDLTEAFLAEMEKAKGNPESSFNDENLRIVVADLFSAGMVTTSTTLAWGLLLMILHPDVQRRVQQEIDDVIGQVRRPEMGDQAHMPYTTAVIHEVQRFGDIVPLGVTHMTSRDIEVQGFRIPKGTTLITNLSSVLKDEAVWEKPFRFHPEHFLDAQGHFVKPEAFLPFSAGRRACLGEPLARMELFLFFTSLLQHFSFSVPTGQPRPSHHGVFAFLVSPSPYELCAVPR
Procedure, shortened: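 Human CYP2D6 (5 nM) with 30 uM Luciferin-ME EGE (at Km) in 100 mM KPO4, compound preincubated 10 min, then NADPH regeneration system for 60 min at room temperature. Luciferin read by luminescence; normalized to 1.43 uM quinidine.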

[17] = molecular target: Cytochrome P450 2C19 (Homo sapiens) (UniProt P33261); assay: qHTS Assay for Inhibitors and Substrates of Cytochrome P450 2C19 (AID 899; active means well fitted curve in the direction sought with a large enough effect; an effect the other way counts as inactive or inconclusive; further: on the % scale 0 is the no-effect control and ±100 the full control effect; nearly all actives have a fitted effect of over 60% in size); details: recombinant CYP2C19, luciferin-H EGE luminescence; series mostly up to 11.4 µM
Chain of Cytochrome P450 2C19 (Homo sapiens) (P33261 whole entry, looked up): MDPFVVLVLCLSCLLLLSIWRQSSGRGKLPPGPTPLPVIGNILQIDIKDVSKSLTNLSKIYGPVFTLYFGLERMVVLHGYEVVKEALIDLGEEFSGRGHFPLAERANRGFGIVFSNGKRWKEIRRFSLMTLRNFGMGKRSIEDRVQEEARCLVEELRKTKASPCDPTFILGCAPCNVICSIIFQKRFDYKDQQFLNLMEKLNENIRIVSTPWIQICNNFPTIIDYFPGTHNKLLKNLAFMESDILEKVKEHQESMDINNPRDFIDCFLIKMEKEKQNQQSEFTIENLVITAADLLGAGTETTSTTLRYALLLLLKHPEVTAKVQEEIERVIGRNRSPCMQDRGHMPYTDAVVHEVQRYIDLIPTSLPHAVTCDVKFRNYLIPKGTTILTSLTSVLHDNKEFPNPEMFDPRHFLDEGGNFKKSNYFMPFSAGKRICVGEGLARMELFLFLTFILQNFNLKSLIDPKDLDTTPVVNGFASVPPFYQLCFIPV
Procedure, shortened: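 5 nM human CYP2C19 with 10uM Luciferin-H EGE (at KM) in 50mM KPO4, compound preincubated 10 min at 37C, then NADPH regeneration for 60 min at 37C. Luciferin read by luminescence after detection reagent; normalized to 57uM ketoconazole as full inhibition.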

O=c1c(-c2cccs2)nc2cnc(Oc3ccccc3)nc2n1C1CC1
inactive: Potency [1] > 11.4 µM | activity change, negative = inhibition [2] -6.67% | activity change, negative = inhibition [4] 22.4% | Potency [5] > 9.22 µM | Potency [6] > 46 µM | Potency [7]
active: Potency [3] 2.51 µM | Potency [8] 3.16 µM

CC1(C)[C@@H]2CC[C@]1(C)[C@@H](OC(=O)CSC#N)C2
inactive: Potency [1] > 11.4 µM | activity change, negative = inhibition [2] -4% | activity change, negative = inhibition [3] -18.3% [at 2.29 µM] | activity change, negative = inhibition [4] 18.3% | Potency [9] | Potency [7] | activation [8] -0.299% | outcome [10] | activity, negative = inhibition ([11]; parasite line A) -6.1% | activity, negative = inhibition ([11]; parasite line B) -5.42% | Potency [12] | Potency [13] | Potency [14]

Cc1c2cc[n+](CCN3CCCCC3)cc2c(C)c2c1[nH]c1ccc(O)cc12
inactive: Potency [1] > 11.4 µM | activity change, negative = inhibition [2] 9.2% | activity, negative = inhibition [15] 17.1% | Potency [5] > 46 µM | Potency [6] > 9.22 µM | Potency [9] | Potency [7]
active: Potency [3] 2.51 µM

CC(=O)O[C@]1(C)N=NC2(CCCCC2)O1
inactive: Potency [1] > 11.4 µM | activity change, negative = inhibition [2] 0.791% | Potency [3] | activity change, negative = inhibition [4] 3.95% | Potency [5] > 46 µM | Potency [6] > 9.22 µM | Potency [9] | Potency [7] | activation [8] 14.3%

Cc1ncn(-c2ccccc2O)c1C
active: Potency [3] 0.794 µM
inactive: Potency [1] > 11.4 µM | activity change, negative = inhibition [2] 4.1% | activity, negative = inhibition [15] 6.2% | Potency [5] > 46 µM | Potency [6] > 9.22 µM | Potency [9] | Potency [7]

Cc1cccc(C)c1NC(=O)Nc1ccc(S(N)(=O)=O)cc1
inactive: Potency [1] > 11.4 µM | activity change, negative = inhibition [2] 3.48% | activity change, negative = inhibition [3] -10.8% [at 2.29 µM] | activity change, negative = inhibition [4] 11% | Potency [5] > 46 µM | Potency [6] > 9.22 µM | Potency [9] | Potency [7] | activation [8] 13.8%

COc1cccc2c1C(=O)c1c(O)c3c(c(O)c1C2=O)C[C@](O)(C(=O)CO)C[C@@H]3O[C@H]1C[C@H](N)[C@@H](O)[C@H](C)O1
inactive: Potency [1] > 11.4 µM | activity change, negative = inhibition [2] 13.6% | Potency [3] | activity, negative = inhibition [15] 15.8% | Potency [5] > 46 µM | Potency [6] > 9.22 µM | Potency [9] | Potency [7] | Potency [16] | Potency [17] | outcome [10] | activity, negative = inhibition ([11]; parasite line A) 6.65% | activity, negative = inhibition ([11]; parasite line B) 5.26% | Potency [12] | Potency [13] | Potency [14]
